For 35 compounds, composite z-score results are on record in PubChem BioAssay.

The nature of one assay: small molecules captured by biotinylated probe aFGF2 – biochemical, small-molecule microarray, fluorescence 635/667, stem cell growth factor project, primary screen (AID 1067).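 Note: measures binding of biotinylated aFGF2 protein to printed compounds on slides; z-score merges feature fluorescence and signal-to-noise across triplicate slides.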 Particulars: higher = more signal.
On to `[N-]=[N+]=Nc1ccccc1C[C@]1(C(=O)O)N=C(c2ccc(OCCCO)cc2)O[C@H]1c1ccccc1N=[N+]=[N-]`, for which the composite z-score was 0.0857.

For the compound `C=C(/C(=C/C[C@@H](OC(=O)c1ccncc1)c1cccc(OCCO)c1)c1cnc2ccccc2c1)C(C)C`, the composite z-score is -0.123.

In the case of `CCCNC(=O)[C@@]1(Sc2ccc(C)cc2)CC(=O)N(C(C)C)[C@@H]1c1ccc(CO)cc1I`, the composite z-score is -0.104.

In turn, `C=CCNC(=O)[C@@H]1[C@H]2C(=O)O[C@H](c3ccccc3)[C@H](c3ccccc3)N2[C@H](c2ccc(OCCO)cc2)[C@@]12C(=O)N(C(=O)OCCOC)c1ccc(C#CCCO)cc12` displayed a composite z-score of -0.0203.

Regarding `CCCCCCCCCCC(O)C1C=CC2C(=O)N(c3ccccc3)C(=O)C2N1Nc1ccccc1F` (stereo not drawn), the composite z-score is -0.0647.

Consider `COC(=O)C1N=C(c2ccc(OCCCO)cc2)N(c2ccccc2)O1` (stereo not drawn), for which the composite z-score is -0.0189.

For `COC(=O)[C@@]1(Cc2ccc(F)cc2)[C@H]2c3cc(C(=O)N4CCCC4)n(C)c3C[C@H]2CN1C(=O)c1ccccc1`, the composite z-score was determined as 0.404.

`O=C1C2C=CC(C(O)C=Cc3ccc([N+](=O)[O-])cc3)N(Nc3ccccc3)C2C(=O)N1c1ccccc1` (stereo not drawn) came in with a composite z-score of 0.183.

A short description of the next assay: small molecules captured by biotinylated probe aFGF10 – biochemical, small-molecule microarray, fluorescence 635/667, stem cell growth factor project, primary screen (AID 1071).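 Note: score merges 667 nm spot intensity and signal to noise from triplicate slides.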 Particulars: higher = more signal.
Regarding `CCOC(=O)C=Cc1cc(F)ccc1O`, the composite z-score was 0.207.

`[N-]=[N+]=Nc1ccccc1[C@@H]1OC(c2ccc(OCCCO)cc2)=N[C@]1(Cc1ccccc1)C(=O)NCc1ccccc1`: the composite z-score stood at 0.371.

With `Cc1ccccc1C(O)C1C=CC2C(=O)NC(=O)C2N1Nc1ccc(Cl)cc1Cl` (stereo not drawn), the composite z-score is 0.5.

As for `COc1ccc([Si](C)(C)[C@H]2[C@H](CCO)O[C@@]3(C(=O)N(Cc4ccccc4)c4ccc(N5CCOC5=O)cc43)[C@@H]2C)cc1`, the composite z-score came out at 0.522.

Turning to `COCC1C2CC[C@H]3C(OCc4ccc(OC)cc4)OC[C@]4(C)[C@H]3C2=C(CN4C(=O)OC(C)(C)C)[C@H](C)C1COC` (stereo partly drawn), the composite z-score came to 1.09.

As to `COCCOC(=O)N1C(=O)[C@@]2(c3cc(C#CC4(O)CCCCCC4)ccc31)[C@H](C(=O)N1CCN(c3ncccn3)CC1)[C@H]1C(=O)O[C@H](c3ccccc3)[C@H](c3ccccc3)N1[C@@H]2c1ccccc1OCCO`, the composite z-score is 0.452.

As for `COc1ccc(C(=O)Nc2cccc(CN3C(=O)[C@@]4(O[C@@H](CC(=O)N(CCO)Cc5ccccc5)[C@H]([Si](C)(C)c5ccc(OC)cc5)[C@H]4C)c4ccccc43)c2)cc1`, the composite z-score was found to be 0.079.

Compound `COCCOC(=O)N1C(=O)[C@@]2(c3cc(C#CCNC(N)=O)ccc31)[C@H](c1ccc(O)cc1)N1[C@H](c3ccccc3)[C@H](c3ccccc3)OC(=O)[C@H]1[C@@H]2C(N)=O` displayed a composite z-score of -0.484.

As for `O=C1C2C=CC(C(O)c3cccc(O)c3)N(Nc3ccccc3)C2C(=O)N1c1ccccc1` (stereo not drawn), the composite z-score is 0.212.

As for `COc1ccc([Si](C)(C)[C@@H]2[C@@H](CC(=O)N3Cc4ccccc4C[C@H]3CO)O[C@]3(C(=O)N(c4ccccc4)c4ccccc43)[C@H]2C)cc1`, the composite z-score was 0.934.

`COc1ccc(C(O)C2C=CC3C(=O)N(c4ccccc4)C(=O)C3N2Nc2ccccc2F)cc1` (stereo not drawn): the composite z-score is -0.0293.

In turn, `COCCOC(=O)N1C(=O)[C@@]2(c3cc(C#CCC(C(=O)OC)C(=O)OC)ccc31)[C@H](c1ccc(O)cc1)N1[C@H](c3ccccc3)[C@H](c3ccccc3)OC(=O)[C@H]1[C@@H]2C(=O)NC[C@H](O)c1ccccc1` registered a composite z-score of 0.144.

Compound `COCC(=C=CC[C@H](O)c1cccc(OCCO)c1)C[C@H](O)COCc1ccccc1` had a composite z-score of 0.427.

On to `C=C(C)[C@@H]1CC=C(C(O)C2C=CC3C(=O)N(c4ccccc4)C(=O)C3N2Nc2ccc(C#N)cc2)CC1` (stereo partly drawn), for which the composite z-score was 0.783.

Turning to `COc1ccc(NC(=O)O[C@H]2[C@@H]3OC(=O)[C@H](Cc4cccc(Br)c4)C/C=C/C[C@@H](Cc4cccc(Br)c4)C(=O)O[C@H]3[C@@H](OC)O[C@@H]2CO)cc1`, the composite z-score worked out at 0.579.

`C=C(/C(=C/C[C@H](OC(=O)c1ccncc1)c1cccc(OCCO)c1)c1cnc2ccccc2c1)C(C)C` displayed a composite z-score of 1.34.

Turning to `CS(=O)(=O)CCOC(=O)C1=CC(CCCO)=CC(C2CC2)N(Cc2cccc(OC(F)(F)F)c2)C=C1C(=O)OCCS(C)(=O)=O` (stereo not drawn), the composite z-score worked out at 0.147.

Compound `NC(=O)[C@H]1[C@@H]2C(=O)O[C@@H](c3ccccc3)[C@@H](c3ccccc3)N2[C@@H](c2ccc(O)cc2)[C@]12C(=O)Nc1ccc(C#CC3=CCCCC3)cc12` registered a composite z-score of -0.105.

`[N-]=[N+]=NCc1ccccc1[C@@H]1OC(c2ccc(OCCCO)cc2)=N[C@]1(Cc1ccccc1)C(=O)NCCN1CCOCC1` had a composite z-score of 1.1.

With `COc1cc(C(O)C2C=CC3C(=O)N(Cc4ccccc4)C(=O)C3N2n2cnnc2)cc(OC)c1OC` (stereo not drawn), the composite z-score worked out at 0.537.

Take `C=CCN1C(=O)[C@@]2(O[C@@H](CCO)[C@H]([Si](C)(C)c3ccc(OC)cc3)[C@H]2C)c2cc(N3CCOC3=O)ccc21`: the composite z-score came to 0.448.

In turn, `CC(C)[C@H]1NC(=O)[C@@]23C(=O)N[C@@H](Cc4ccccc4)C2[C@H](C)[C@@]2(C)O[C@H]2C3/C=C/C/C=C\CNC(=O)[C@H](Cc2ccccc2)NC1=O` (stereo partly drawn) displayed a composite z-score of 1.01.

Take `O=C1C2C=CC(C(O)c3ccco3)N(Nc3ccccc3)C2C(=O)N1c1ccccc1` (stereo not drawn): the composite z-score is -0.216.

`CC(C)C[C@@H]1NC(=O)[C@@]23C(=O)N[C@@H](Cc4ccccc4)C2[C@H](C)[C@@]2(C)O[C@H]2C3/C=C/C/C=C\CNC(=O)[C@@H](C)NC1=O` (stereo partly drawn) gave a composite z-score of 0.392.

`CCN(CC)c1ccc(N2CC=CC34O[C@@H]5/C=C\CCC(C)OC(=O)C5[C@H]3C(=O)N(C(C)CO)[C@@H]4C2=O)cc1` (stereo partly drawn) displayed a composite z-score of -0.244.

The compound `CO[C@H]1O[C@H](CO)[C@@H](OC(=O)c2ccc(Br)cc2)[C@@H]2OC(=O)[C@H](Cc3ccccc3)C/C=C/C[C@@H](Cc3ccccc3)C(=O)O[C@@H]12` gave a composite z-score of 0.706.

In turn, `CC(C)C(CO)N1C(=O)[C@@H]2[C@H]3C(=O)OCC=C[C@H]3OC23C=CCN(C(C)(C)C)C(=O)[C@@H]13` (stereo partly drawn) yielded a composite z-score of -0.724.

Regarding `[N-]=[N+]=Nc1ccccc1C[C@]1(C(=O)O)N=C(c2ccc(OCCCO)cc2)O[C@H]1c1ccccc1N=[N+]=[N-]`, the composite z-score was determined as 0.619.

In turn, `C=C(/C(=C/C[C@@H](OC(=O)c1ccncc1)c1cccc(OCCO)c1)c1cnc2ccccc2c1)C(C)C` gave a composite z-score of 1.15.

On to `CCCNC(=O)[C@@]1(Sc2ccc(C)cc2)CC(=O)N(C(C)C)[C@@H]1c1ccc(CO)cc1I`, for which the composite z-score is -0.77.

As to `C=CCNC(=O)[C@@H]1[C@H]2C(=O)O[C@H](c3ccccc3)[C@H](c3ccccc3)N2[C@H](c2ccc(OCCO)cc2)[C@@]12C(=O)N(C(=O)OCCOC)c1ccc(C#CCCO)cc12`, the composite z-score was found to be 0.508.

In turn, `CCCCCCCCCCC(O)C1C=CC2C(=O)N(c3ccccc3)C(=O)C2N1Nc1ccccc1F` (stereo not drawn) came in with a composite z-score of 0.183.

The compound `COC(=O)C1N=C(c2ccc(OCCCO)cc2)N(c2ccccc2)O1` (stereo not drawn) gave a composite z-score of 1.17.

As for `COC(=O)[C@@]1(Cc2ccc(F)cc2)[C@H]2c3cc(C(=O)N4CCCC4)n(C)c3C[C@H]2CN1C(=O)c1ccccc1`, the composite z-score was 0.779.

In turn, `O=C1C2C=CC(C(O)C=Cc3ccc([N+](=O)[O-])cc3)N(Nc3ccccc3)C2C(=O)N1c1ccccc1` (stereo not drawn) came in with a composite z-score of 0.995.
